Experimental data reported in PubChem BioAssay (NCI).
Compounds without any hit were thinned out: in the full panel of roughly 79,000, 15% have a hit. Unmarked numbers belong to inactive results. Calls of active or inactive are those of the source. No stated cut-off is given here; in the data, active means growth inhibition above about 70%; inactive means the rest.

Key:
[1] = NCI Yeast Anticancer Drug Screen. Data for the rad50 strain (AID 155);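 further: 0% = growth of vehicle-only cultures of the same strain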; details: S. cerevisiae rad50 strain growth inhibition, stronger effect = higher value
How it was run: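 Yeast carrying a defined DNA repair defect were exposed to test compounds, and growth was compared with vehicle-treated controls to give percent inhibition.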

[2] = NCI Yeast Anticancer Drug Screen. Data for the mec2-1 strain (AID 157); details: S. cerevisiae mec2-1 strain, stronger effect = higher value
How it was run: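 Vehicle-treated cultures served as reference for growth inhibition of compound-exposed mec2-1 yeast.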

[3] = NCI Yeast Anticancer Drug Screen. Data for the sgs1 mgt1 strain (AID 161);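 further: 0% = growth of cultures given vehicle only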; details: S. cerevisiae sgs1 mgt1 strain, stronger effect = higher value
How it was run: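 Read-out: growth inhibition vs vehicle controls. Cells: mutant yeast strain deficient in DNA damage repair.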

[4] = NCI Yeast Anticancer Drug Screen. Data for the cln2 rad14 strain (AID 165);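 further: 0% = growth equal to vehicle treated cultures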; details: S. cerevisiae cln2 rad14 strain, stronger effect = higher value
How it was run: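 Each compound was tested on cln2 rad14 yeast. Inhibition of growth was calculated against vehicle-exposed controls.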

[5] = NCI Yeast Anticancer Drug Screen. Data for the bub3 strain (AID 167); details: S. cerevisiae bub3 mutant strain, stronger effect = higher value
How it was run: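 Compounds were applied to a genetically altered yeast strain carrying a cell-cycle control defect. Growth inhibition was scored against vehicle-treated controls.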

[6] = NCI Yeast Anticancer Drug Screen. Data for the mlh1 rad18 strain (AID 175); details: S. cerevisiae mlh1 rad18 strain growth inhibition, stronger effect = higher value
How it was run: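 Vehicle-treated cultures served as the reference for growth inhibition in a yeast strain carrying DNA damage repair alterations exposed to each compound.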

[7] = at 5.0 µM (retest, dose inferred, filed as 0.5)
[8] = at 50.0 µM (retest, dose inferred, filed as 5.0)

Row | SMILES | growth inhibition [1, 7] | growth inhibition [1, 8] | growth inhibition ([1]; at 50.0 µM) | growth inhibition [2, 7] | growth inhibition [2, 8] | growth inhibition ([2]; at 50.0 µM) | growth inhibition [3, 7] | growth inhibition [3, 8] | growth inhibition ([3]; at 50.0 µM) | growth inhibition [4, 7] | growth inhibition [4, 8] | growth inhibition ([4]; at 50.0 µM) | growth inhibition [5, 7] | growth inhibition [5, 8] | growth inhibition ([5]; at 50.0 µM) | growth inhibition [6, 7] | growth inhibition [6, 8] | growth inhibition ([6]; at 50.0 µM)
1 | CC1CCC(C)(C)c2cc([N+](=O)[O-])cc([N+](=O)[O-])c21 (configuration not stated) | -1% | 99% (active) | -6.5% | 0% | 99% (active) | -0.75% | -4% | 99% (active) | 26.2% | 1% | 99% (active) | -8.1% | 18% | 99% (active) | 80.2% (active) | -1% | 99% (active) | 17.9%
2 | N#CC#Cc1cccc(C#CC#N)c1 | 98% (active) | 98% (active) | 98% (active) | 99% (active) | 99% (active) | 98.9% (active) | 99% (active) | 99% (active) | 50% | 99% (active) | 98% (active) | 98.8% (active) | 98% (active) | 98% (active) | 98.9% (active) | 99% (active) | 98% (active) | 99.2% (active)
3 | Cc1ncc(Br)c(C(=O)O)n1 | 0% | -7% | 6.65% | 1% | 3% | 19.3% | 5% | -3% | 3.1% | -5% | 1% | 34.2% | -4% | -6% | 0.75% | -1% | -8% | 52.9%
4 | NS(=O)(=O)c1ccc(-n2cccc2)cc1 | 0% | -4% | 10.6% | -2% | -3% | -11.3% | -1% | -3% | -1.6% | 1% | -1% | 56.6% | -6% | -7% | 23.5% | -2% | -3% | 7.7%
5 | CC(C)(C)c1ccc(Sc2ncnc3ccccc23)cc1 | 4% | 78% (active) | 90.8% (active) | 21% | 90% (active) | 89.3% (active) | 2% | 89% (active) | 89.5% (active) | -1% | 81% (active) | 71.2% (active) | 3% | 90% (active) | 92.5% (active) | -6% | 87% (active) | 91.6% (active)
6 | CN(C)CCNC(=O)c1cccc2ccc(-c3ccc(-c4ccccc4)cc3)nc12 | 4% | 99% (active) | 99.2% (active) | -1% | 98% (active) | 99.6% (active) | -1% | 99% (active) | 99.2% (active) | 1% | 99% (active) | 98.5% (active) | -41% | 99% (active) | 99.1% (active) | 0% | 99% (active) | 99.4% (active)
7 | CCN(CC)CCCNc1cc(C)nc2c1ccc1c2ccc2c(NCCCN(CC)CC)cc(C)nc21 | -4% | 92% (active) | 61.9% | -2% | 75% (active) | 97.8% (active) | -1% | 78% (active) | 65.8% | -7% | 82% (active) | 73.7% (active) | -4% | 97% (active) | 96.7% (active) | -4% | 81% (active) | 94.2% (active)
8 | CCNC(=S)N/N=C(\C)c1cccc(C)n1 | -5% | 21% | 54.6% | -37% | 34% | 76.3% (active) | -31% | 22% | 54.7% | -21% | 24% | 50.9% | -20% | 27% | 62% | -9% | 21% | 37.2%
9 | CC(=O)Nc1ccc(C#N)c2ccccc12 | 43% | 33% | 40.4% | 42% | 33% | 35.8% | 0% | 29% | 23.1% | 41% | 34% | 7.4% | 21% | 44% | 40.8% | 35% | 35% | 19.4%
